About 410 targets per protein were measured; listed, in parts, are those with the strongest signals and a random draw of the rest.
Assays:
Assay in all cases: glycan array binding signal (z-score within array); higher = stronger binding
Conditions in all cases: glycan notation: IUPAC condensed, linker removed
Fuc(a1-2)Gal = target: Fuc(a1-2)Gal
Method in brief: (§1)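 Glycan array data were curated from 3228 arrays in the Consortium for Functional Glycomics database and kept only where the protein sequence was available. Glycan names were converted to IUPAC-condensed notation, and columns mapping to the same glycan were averaged. The binding signal is a within-array Z-score, averaged across arrays of the same protein sequence at different concentrations or buffers and across linkers. Negative Z-scores can be read as non-binding.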

Fuc(a1-2)Gal(b1-3)GalNAc = target: Fuc(a1-2)Gal(b1-3)GalNAc
Method in brief: as §1

[1] = target: Fuc(a1-2)Gal(b1-3)GlcNAc(b1-2)Man(a1-3)[Fuc(a1-2)Gal(b1-3)GlcNAc(b1-2)Man(a1-6)]Man(b1-4)GlcNAc(b1-4)[Fuc(a1-6)]GlcNAc
Method in brief: as §1

[2] = target: Fuc(a1-2)Gal(b1-3)GlcNAc6S
Method in brief: as §1

Fuc(a1-2)Gal6S(b1-4)Glc = target: Fuc(a1-2)Gal6S(b1-4)Glc
Method in brief: as §1

[3] = target: Fuc(a1-2)[Gal(a1-3)]Gal(b1-4)[Fuc(a1-3)]GlcNAc(b1-3)GalNAc
Method in brief: as §1

[4] = target: Fuc(a1-2)[Gal(a1-4)]Gal(b1-4)GlcNAc
Method in brief: as §1

[5] = target: Fuc(a1-2)[GalNAc(a1-3)]Gal(b1-4)Glc
Method in brief: as §1

[6] = target: Fuc(a1-2)[GalNAc(a1-3)]Gal(b1-4)[Fuc(a1-3)]GlcNAc
Method in brief: as §1

[7] = target: Fuc(a1-3)[Gal(b1-4)]GlcNAc(b1-3)Gal(b1-4)[Fuc(a1-3)]GlcNAc(b1-3)Gal(b1-4)[Fuc(a1-3)]GlcNAc
Method in brief: as §1

[8] = target: Fuc(a1-3)[Gal(b1-4)]GlcNAc(b1-3)GalNAc
Method in brief: as §1

Fuc(b1-3)GlcNAc = target: Fuc(b1-3)GlcNAc
Method in brief: as §1

[9] = target: Gal(a1-3)Gal(b1-4)GlcNAc(b1-2)Man
Method in brief: as §1

[10] = target: Gal(a1-3)Gal(b1-4)GlcNAc(b1-3)GalNAc
Method in brief: as §1

[11] = target: Gal(b1-3)[Fuc(a1-4)]GlcNAc(b1-3)Gal(b1-4)[Fuc(a1-3)]GlcNAc
Method in brief: as §1

[12] = target: Gal(b1-3)[GlcNAc(b1-6)]GalNAc
Method in brief: as §1

[13] = target: Gal(b1-4)GalNAc(a1-3)[Fuc(a1-2)]Gal(b1-4)GlcNAc
Method in brief: as §1

[14] = target: Gal(b1-4)GlcNAc(b1-2)Man(a1-3)[Gal(b1-4)GlcNAc(b1-2)Man(a1-6)]Man(b1-4)GlcNAc(b1-4)[Fuc(a1-6)]GlcNAc
Method in brief: as §1

[15] = target: Gal(b1-4)GlcNAc(b1-2)Man(a1-3)[Gal(b1-4)GlcNAc(b1-2)Man(a1-6)][Gal(b1-4)GlcNAc(b1-4)]Man(b1-4)GlcNAc(b1-4)[Fuc(a1-6)]GlcNAc
Method in brief: as §1

[16] = target: Gal(b1-4)GlcNAc(b1-3)Gal(b1-4)Glc
Method in brief: as §1

[17] = target: Gal(b1-4)GlcNAc(b1-3)Gal(b1-4)GlcNAc(b1-3)Gal(b1-4)GlcNAc
Method in brief: as §1

[18] = target: Gal(b1-4)GlcNAc(b1-3)Gal(b1-4)GlcNAc(b1-3)Gal(b1-4)GlcNAc(b1-2)Man(a1-3)[Gal(b1-4)GlcNAc(b1-3)Gal(b1-4)GlcNAc(b1-3)Gal(b1-4)GlcNAc(b1-2)Man(a1-6)]Man(b1-4)GlcNAc(b1-4)GlcNAc
Method in brief: as §1

[19] = target: Gal(b1-4)GlcNAc(b1-3)Gal(b1-4)GlcNAc(b1-3)Gal(b1-4)GlcNAc(b1-2)Man(a1-3)[Gal(b1-4)GlcNAc(b1-3)Gal(b1-4)GlcNAc(b1-3)Gal(b1-4)GlcNAc(b1-2)Man(a1-6)]Man(b1-4)GlcNAc(b1-4)[Fuc(a1-6)]GlcNAc
Method in brief: as §1

[20] = target: Gal(b1-4)GlcNAc(b1-3)Gal(b1-4)GlcNAc(b1-3)Gal(b1-4)GlcNAc(b1-2)[Gal(b1-4)GlcNAc(b1-3)Gal(b1-4)GlcNAc(b1-3)Gal(b1-4)GlcNAc(b1-6)]Man(a1-6)[Gal(b1-4)GlcNAc(b1-3)Gal(b1-4)GlcNAc(b1-3)Gal(b1-4)GlcNAc(b1-2)Man(a1-3)]Man(b1-4)GlcNAc(b1-4)[Fuc(a1-6)]GlcNAc
Method in brief: as §1

[21] = target: Gal(b1-4)GlcNAc(b1-3)Gal(b1-4)GlcNAc(b1-3)Gal(b1-4)GlcNAc(b1-3)Gal(b1-4)GlcNAc(b1-2)Man(a1-3)[Gal(b1-4)GlcNAc(b1-3)Gal(b1-4)GlcNAc(b1-3)Gal(b1-4)GlcNAc(b1-3)Gal(b1-4)GlcNAc(b1-2)Man(a1-6)]Man(b1-4)GlcNAc(b1-4)GlcNAc
Method in brief: as §1

[22] = target: Gal(b1-4)GlcNAc(b1-3)Gal(b1-4)GlcNAc(b1-3)Gal(b1-4)GlcNAc(b1-3)Gal(b1-4)GlcNAc(b1-2)Man(a1-3)[Gal(b1-4)GlcNAc(b1-3)Gal(b1-4)GlcNAc(b1-3)Gal(b1-4)GlcNAc(b1-3)Gal(b1-4)GlcNAc(b1-2)Man(a1-6)]Man(b1-4)GlcNAc(b1-4)[Fuc(a1-6)]GlcNAc
Method in brief: as §1

[23] = target: Gal(b1-4)GlcNAc(b1-3)Gal(b1-4)GlcNAc(b1-3)Gal(b1-4)GlcNAc(b1-3)Gal(b1-4)GlcNAc(b1-2)[Gal(b1-4)GlcNAc(b1-3)Gal(b1-4)GlcNAc(b1-3)Gal(b1-4)GlcNAc(b1-3)Gal(b1-4)GlcNAc(b1-6)]Man(a1-6)[Gal(b1-4)GlcNAc(b1-3)Gal(b1-4)GlcNAc(b1-3)Gal(b1-4)GlcNAc(b1-3)Gal(b1-4)GlcNAc(b1-2)Man(a1-3)]Man(b1-4)GlcNAc(b1-4)[Fuc(a1-6)]GlcNAc
Method in brief: as §1

[24] = target: Gal(b1-4)GlcNAc(b1-3)Gal(b1-4)GlcNAc(b1-3)Gal(b1-4)GlcNAc(b1-3)Gal(b1-4)GlcNAc(b1-3)Gal(b1-4)GlcNAc(b1-2)Man(a1-3)[Gal(b1-4)GlcNAc(b1-3)Gal(b1-4)GlcNAc(b1-3)Gal(b1-4)GlcNAc(b1-3)Gal(b1-4)GlcNAc(b1-3)Gal(b1-4)GlcNAc(b1-2)Man(a1-6)]Man(b1-4)GlcNAc(b1-4)[Fuc(a1-6)]GlcNAc
Method in brief: as §1

[25] = target: Gal(b1-4)GlcNAc(b1-3)Gal(b1-4)GlcNAc(b1-3)Gal(b1-4)GlcNAc(b1-3)Gal(b1-4)GlcNAc(b1-3)Gal(b1-4)GlcNAc(b1-2)[Gal(b1-4)GlcNAc(b1-3)Gal(b1-4)GlcNAc(b1-3)Gal(b1-4)GlcNAc(b1-3)Gal(b1-4)GlcNAc(b1-3)Gal(b1-4)GlcNAc(b1-6)]Man(a1-6)[Gal(b1-4)GlcNAc(b1-3)Gal(b1-4)GlcNAc(b1-3)Gal(b1-4)GlcNAc(b1-3)Gal(b1-4)GlcNAc(b1-3)Gal(b1-4)GlcNAc(b1-2)Man(a1-3)]Man(b1-4)GlcNAc(b1-4)[Fuc(a1-6)]GlcNAc
Method in brief: as §1

[26] = target: Gal(b1-4)GlcNAc(b1-3)Gal(b1-4)GlcNAc(b1-3)Gal(b1-4)GlcNAc(b1-3)Gal(b1-4)GlcNAc(b1-3)Gal(b1-4)GlcNAc(b1-3)Gal(b1-4)GlcNAc(b1-2)Man(a1-3)[Gal(b1-4)GlcNAc(b1-3)Gal(b1-4)GlcNAc(b1-3)Gal(b1-4)GlcNAc(b1-3)Gal(b1-4)GlcNAc(b1-3)Gal(b1-4)GlcNAc(b1-3)Gal(b1-4)GlcNAc(b1-2)Man(a1-6)]Man(b1-4)GlcNAc(b1-4)GlcNAc
Method in brief: as §1

B1: B725 (Bifidobacterium sp) (protein)
chain: MNNTTRAVIATAAIGALLIPLAGCGNTTTSSGKTELTVWSWDASIDRAAKSFMKANPDITVKVSNVGSTEETYTALNNAAQAGSGLPDVTLIEYLAIPQFVHSDTLMDLSKVYNTAKLKDTFTPGTWNSVNINGGLYAMPADSGPMAYFYDKDVFDKAGISEPPTTWDEFYEDAKKIRATGSYITSDSGDAGLFNAMMWAMGGHAYKLNDDKLTINIAKDKGAQRFMDLWQKMRDEDLIDVHTKTWTDDWMKSLGDGSIASLISGAWMANNLLQGVPQATGKFRVALLPTIDGTPINGEYGGSGLAITKKIPDGKLDAAKKFVEYVTTNDEGIDARVSNGSFPATTKTLNQKDFLAKTTLRNTDGSDNEFFGGQKYNEIFSQAAKDVTGKWEFLPFEPYARSVYNDNMGSFFAGKTSFRTAADNWQKALKDYAKDQGFTVQ
Question: Which results are given for B1?
Answer: glycan array binding signal (z-score) (Fuc(a1-2)Gal): -0.221; glycan array binding signal (z-score) (Fuc(a1-2)Gal(b1-3)GalNAc): -0.216; glycan array binding signal (z-score) [1]: -0.181; glycan array binding signal (z-score) [2]: -0.234; glycan array binding signal (z-score) (Fuc(a1-2)Gal6S(b1-4)Glc): -0.199; glycan array binding signal (z-score) [3]: -0.208; glycan array binding signal (z-score) [4]: -0.23; glycan array binding signal (z-score) [5]: -0.222; glycan array binding signal (z-score) [6]: -0.217; glycan array binding signal (z-score) [7]: -0.21; glycan array binding signal (z-score) [8]: -0.216; glycan array binding signal (z-score) (Fuc(b1-3)GlcNAc): -0.226; glycan array binding signal (z-score) [9]: -0.214; glycan array binding signal (z-score) [10]: -0.225; glycan array binding signal (z-score) [11]: -0.203; glycan array binding signal (z-score) [12]: -0.224; glycan array binding signal (z-score) [13]: -0.218; glycan array binding signal (z-score) [14]: -0.204; glycan array binding signal (z-score) [15]: -0.231; glycan array binding signal (z-score) [16]: 6.34; glycan array binding signal (z-score) [17]: 6.94; glycan array binding signal (z-score) [18]: 5.11; glycan array binding signal (z-score) [19]: 4.38; glycan array binding signal (z-score) [20]: 7.51; glycan array binding signal (z-score) [21]: 5.3; glycan array binding signal (z-score) [22]: 4.85; glycan array binding signal (z-score) [23]: 6.73; glycan array binding signal (z-score) [24]: 4; glycan array binding signal (z-score) [25]: 5.49; glycan array binding signal (z-score) [26]: 8.21

Source: the supplement of paper PMC8728848
